The source of these data is PMC10812921, “Transcriptional Coactivator BOB1 (OBF1, OCA-B) Modulates the Specificity of DNA Recognition by the POU-Domain Factors OCT1 and OCT2 in a Monomeric Configuration”.

For one experiment, the target named is POU1 (OCT1 POU domain) (human, UniProt P14859 260-458). In words: EMSA-SELEX-seq; no BOB1; 20 mM Tris-HCl pH 7.6, 140 mM NaCl, 10% glycerol, 0.5 mM EDTA, 0.05% Triton X-100, 0.1 mg/mL BSA, 0.1 mg/mL poly(dI-dC), 5 mM DTT, room temperature, 20 min; high values mean tight binding. To be noted: protein: recombinant; dsDNA, one strand shown. The procedure, abridged:
(§1)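 After expression in E. coli BL21, tagged POU-domain proteins were purified under denaturing conditions and then renatured. Each binding reaction held 30 ng protein and 300 ng of a PCR-amplified double-stranded random 35-nt library in 20 μL Tris–HCl pH 7.6 binding buffer, with or without 28 ng coactivator protein, for 20 min at RT. Bands holding complexes were cut from native 6% PAGE, eluted and PCR-amplified across four rounds, and the output was Illumina-sequenced. The value given for binding preference is the share, in percent, of sequenced 8-mers fitting a motif pattern.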
A general note: A gel shift assay detects complexes by their altered migration in electrophoresis.

In another experiment the target is T1, POU2 (OCT2 POU domain) (human, UniProt P09086 175-386).
T1 sequence: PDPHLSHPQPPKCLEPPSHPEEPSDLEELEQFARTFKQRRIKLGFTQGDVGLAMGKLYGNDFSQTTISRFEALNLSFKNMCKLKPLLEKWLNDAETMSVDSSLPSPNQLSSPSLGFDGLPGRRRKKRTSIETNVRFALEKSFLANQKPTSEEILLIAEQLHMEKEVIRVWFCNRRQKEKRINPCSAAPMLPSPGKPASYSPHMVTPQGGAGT
Described as above. The conditions noted are these: protein: recombinant; dsDNA, one strand shown. The procedure, abridged:
as §1

Experiment [1] addresses POU1 (OCT1 POU domain);BOB1 (OBF1, OCA-B) (human;human, UniProt P14859;Q16633 260-458;1-256, |). In words: EMSA-SELEX-seq; with BOB1 (ternary complex band); 20 mM Tris-HCl pH 7.6, 140 mM NaCl, 10% glycerol, 0.5 mM EDTA, 0.05% Triton X-100, 0.1 mg/mL BSA, 0.1 mg/mL poly(dI-dC), 5 mM DTT, room temperature, 20 min; high values mean tight binding. The conditions noted are these: protein: recombinant;recombinant; copies: 1;1; dsDNA, one strand shown. The procedure, abridged:
as §1

For experiment [2], the target named is T2, POU2 (OCT2 POU domain);BOB1 (OBF1, OCA-B) (human;human, UniProt P09086;Q16633 175-386;1-256, |).
T2 sequence 1: T1 sequence
T2 sequence 2: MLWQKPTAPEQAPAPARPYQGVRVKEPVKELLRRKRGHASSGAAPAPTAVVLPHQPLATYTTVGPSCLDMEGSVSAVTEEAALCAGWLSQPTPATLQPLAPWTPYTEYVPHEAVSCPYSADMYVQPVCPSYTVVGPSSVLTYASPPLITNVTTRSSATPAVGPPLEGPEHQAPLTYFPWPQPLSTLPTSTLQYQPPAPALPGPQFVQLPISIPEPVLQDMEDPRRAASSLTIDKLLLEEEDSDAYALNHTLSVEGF
The experiment is described as above. To be noted: protein: recombinant;recombinant; copies: 1;1; dsDNA, one strand shown. In short, it runs like this:
as §1

Sequence of POU1 (OCT1 POU domain) (P14859 260-458): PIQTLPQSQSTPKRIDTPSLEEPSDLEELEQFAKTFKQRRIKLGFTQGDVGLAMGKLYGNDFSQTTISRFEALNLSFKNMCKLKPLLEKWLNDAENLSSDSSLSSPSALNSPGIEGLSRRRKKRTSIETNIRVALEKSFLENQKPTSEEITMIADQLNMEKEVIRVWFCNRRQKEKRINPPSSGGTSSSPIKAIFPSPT

For ACCCGAAT, the binding signal with POU1 (OCT1 POU domain) is 0.0233 % of ANNNNAAN 8-mers; in the experiment with POU2 (OCT2 POU domain), 0.0386 % of ANNNNAAN 8-mers; in experiment [1] it was 0.0219 % of ANNNNAAN 8-mers; in experiment [2], 0.0248 % of ANNNNAAN 8-mers.
In the same order, the values of AACACAAT are 0.0351 % of ANNNNAAN 8-mers, 0.0351 % of ANNNNAAN 8-mers, 0.0293 % of ANNNNAAN 8-mers and 0.0421 % of ANNNNAAN 8-mers.
In the case of AAGATAAG, the binding signal with POU1 (OCT1 POU domain) was 0.045 % of ANNNNAAN 8-mers; in the experiment with POU2 (OCT2 POU domain), 0.0593 % of ANNNNAAN 8-mers; in experiment [1], 0.046 % of ANNNNAAN 8-mers; in experiment [2], 0.0429 % of ANNNNAAN 8-mers.
As to AGAGTAAA, the binding signal with POU1 (OCT1 POU domain) was 0.0564 % of ANNNNAAN 8-mers; in the experiment with POU2 (OCT2 POU domain), 0.0386 % of ANNNNAAN 8-mers; in experiment [1] it was 0.0605 % of ANNNNAAN 8-mers; in experiment [2], 0.0512 % of ANNNNAAN 8-mers.
Take ACACGAAA: the binding signal was 0.0332 % of ANNNNAAN 8-mers in the experiment with POU1 (OCT1 POU domain), 0.027 % of ANNNNAAN 8-mers with POU2 (OCT2 POU domain), 0.0386 % of ANNNNAAN 8-mers in experiment [1] and 0.0215 % of ANNNNAAN 8-mers in experiment [2].
In the same order, the values of ATCGCAAT are 0.0336 % of ANNNNAAN 8-mers, 0.0391 % of ANNNNAAN 8-mers, 0.0328 % of ANNNNAAN 8-mers and 0.0347 % of ANNNNAAN 8-mers.
For ACGTCAAG, in that order: 0.0191 % of ANNNNAAN 8-mers, 0.0253 % of ANNNNAAN 8-mers, 0.0203 % of ANNNNAAN 8-mers and 0.0198 % of ANNNNAAN 8-mers.
For ATCACAAG, in that order: 0.0225 % of ANNNNAAN 8-mers, 0.0334 % of ANNNNAAN 8-mers, 0.0328 % of ANNNNAAN 8-mers and 0.0446 % of ANNNNAAN 8-mers.
For the sequence ACAACAAT, the binding signal is 0.0248 % of ANNNNAAN 8-mers with POU1 (OCT1 POU domain), 0.0305 % of ANNNNAAN 8-mers with POU2 (OCT2 POU domain), 0.023 % of ANNNNAAN 8-mers in experiment [1] and 0.0305 % of ANNNNAAN 8-mers in experiment [2].
For AGTGCAAT, the binding signal with POU1 (OCT1 POU domain) was 0.0347 % of ANNNNAAN 8-mers; with POU2 (OCT2 POU domain), 0.0455 % of ANNNNAAN 8-mers; in experiment [1] it was 0.0367 % of ANNNNAAN 8-mers; in experiment [2] it was 0.0396 % of ANNNNAAN 8-mers.
With AGATGAAC, the binding signal in the experiment with POU1 (OCT1 POU domain) was 0.0286 % of ANNNNAAN 8-mers; with POU2 (OCT2 POU domain), 0.0363 % of ANNNNAAN 8-mers; in experiment [1], 0.0207 % of ANNNNAAN 8-mers; in experiment [2], 0.0256 % of ANNNNAAN 8-mers.
As for ACGCTAAC, the binding signal is 0.0118 % of ANNNNAAN 8-mers with POU1 (OCT1 POU domain), 0.0121 % of ANNNNAAN 8-mers in the experiment with POU2 (OCT2 POU domain), 0.0133 % of ANNNNAAN 8-mers in experiment [1] and 0.0157 % of ANNNNAAN 8-mers in experiment [2].
On to ACACTAAC, for which the binding signal with POU1 (OCT1 POU domain) was 0.0137 % of ANNNNAAN 8-mers; in the experiment with POU2 (OCT2 POU domain), 0.0132 % of ANNNNAAN 8-mers; in experiment [1] it was 0.0117 % of ANNNNAAN 8-mers; in experiment [2] it was 0.014 % of ANNNNAAN 8-mers.
On to AGCCGAAC, for which the binding signal with POU1 (OCT1 POU domain) was 0.0133 % of ANNNNAAN 8-mers; with POU2 (OCT2 POU domain), 0.0161 % of ANNNNAAN 8-mers; in experiment [1], 0.016 % of ANNNNAAN 8-mers; in experiment [2], 0.014 % of ANNNNAAN 8-mers.
AGCCTAAG: the binding signal was 0.0183 % of ANNNNAAN 8-mers with POU1 (OCT1 POU domain), 0.0207 % of ANNNNAAN 8-mers in the experiment with POU2 (OCT2 POU domain), 0.0219 % of ANNNNAAN 8-mers in experiment [1] and 0.0149 % of ANNNNAAN 8-mers in experiment [2].
For ATTGCAAC, in that order: 0.0256 % of ANNNNAAN 8-mers, 0.0178 % of ANNNNAAN 8-mers, 0.0195 % of ANNNNAAN 8-mers and 0.0272 % of ANNNNAAN 8-mers.
On to ATCGAAAG, for which the binding signal was 0.0294 % of ANNNNAAN 8-mers with POU1 (OCT1 POU domain), 0.0288 % of ANNNNAAN 8-mers with POU2 (OCT2 POU domain), 0.0379 % of ANNNNAAN 8-mers in experiment [1] and 0.0272 % of ANNNNAAN 8-mers in experiment [2].
ATACGAAC: the binding signal with POU1 (OCT1 POU domain) was 0.0343 % of ANNNNAAN 8-mers; in the experiment with POU2 (OCT2 POU domain), 0.0345 % of ANNNNAAN 8-mers; in experiment [1], 0.032 % of ANNNNAAN 8-mers; in experiment [2], 0.0347 % of ANNNNAAN 8-mers.
For the sequence ACCAAAAC, the binding signal is 0.0168 % of ANNNNAAN 8-mers with POU1 (OCT1 POU domain), 0.0242 % of ANNNNAAN 8-mers in the experiment with POU2 (OCT2 POU domain), 0.032 % of ANNNNAAN 8-mers in experiment [1] and 0.0206 % of ANNNNAAN 8-mers in experiment [2].
Consider AACCAAAG, for which the binding signal with POU1 (OCT1 POU domain) was 0.0336 % of ANNNNAAN 8-mers; with POU2 (OCT2 POU domain), 0.038 % of ANNNNAAN 8-mers; in experiment [1], 0.0539 % of ANNNNAAN 8-mers; in experiment [2], 0.0231 % of ANNNNAAN 8-mers.
In the case of ACTCCAAG, the binding signal with POU1 (OCT1 POU domain) is 0.0191 % of ANNNNAAN 8-mers; in the experiment with POU2 (OCT2 POU domain), 0.0196 % of ANNNNAAN 8-mers; in experiment [1] it was 0.0195 % of ANNNNAAN 8-mers; in experiment [2] it was 0.0124 % of ANNNNAAN 8-mers.
Take ACCACAAA: the binding signal in the experiment with POU1 (OCT1 POU domain) is 0.0141 % of ANNNNAAN 8-mers; with POU2 (OCT2 POU domain) it was 0.0196 % of ANNNNAAN 8-mers; in experiment [1], 0.014 % of ANNNNAAN 8-mers; in experiment [2], 0.0198 % of ANNNNAAN 8-mers.
Take AGAGAAAC: the binding signal with POU1 (OCT1 POU domain) was 0.0221 % of ANNNNAAN 8-mers; with POU2 (OCT2 POU domain) it was 0.0247 % of ANNNNAAN 8-mers; in experiment [1] it was 0.0332 % of ANNNNAAN 8-mers; in experiment [2], 0.0231 % of ANNNNAAN 8-mers.
As to ACCGTAAA, the binding signal was 0.0244 % of ANNNNAAN 8-mers with POU1 (OCT1 POU domain), 0.0253 % of ANNNNAAN 8-mers with POU2 (OCT2 POU domain), 0.0226 % of ANNNNAAN 8-mers in experiment [1] and 0.0173 % of ANNNNAAN 8-mers in experiment [2].
With ATGATAAT, the binding signal with POU1 (OCT1 POU domain) was 0.513 % of ANNNNAAN 8-mers; in the experiment with POU2 (OCT2 POU domain), 0.582 % of ANNNNAAN 8-mers; in experiment [1], 0.138 % of ANNNNAAN 8-mers; in experiment [2], 0.135 % of ANNNNAAN 8-mers.
Take ACGTAAAT: the binding signal with POU1 (OCT1 POU domain) was 0.217 % of ANNNNAAN 8-mers; with POU2 (OCT2 POU domain), 0.172 % of ANNNNAAN 8-mers; in experiment [1] it was 0.232 % of ANNNNAAN 8-mers; in experiment [2] it was 0.147 % of ANNNNAAN 8-mers.
On to AGAACAAT, for which the binding signal with POU1 (OCT1 POU domain) is 0.0378 % of ANNNNAAN 8-mers; in the experiment with POU2 (OCT2 POU domain) it was 0.0414 % of ANNNNAAN 8-mers; in experiment [1] it was 0.0293 % of ANNNNAAN 8-mers; in experiment [2], 0.038 % of ANNNNAAN 8-mers.
In the case of ACACAAAG, the binding signal with POU1 (OCT1 POU domain) was 0.0309 % of ANNNNAAN 8-mers; in the experiment with POU2 (OCT2 POU domain), 0.0196 % of ANNNNAAN 8-mers; in experiment [1], 0.0418 % of ANNNNAAN 8-mers; in experiment [2] it was 0.0305 % of ANNNNAAN 8-mers.
AGGTTAAT: the binding signal in the experiment with POU1 (OCT1 POU domain) is 0.174 % of ANNNNAAN 8-mers; with POU2 (OCT2 POU domain), 0.216 % of ANNNNAAN 8-mers; in experiment [1], 0.0921 % of ANNNNAAN 8-mers; in experiment [2], 0.108 % of ANNNNAAN 8-mers.
As for ATTCCAAC, the binding signal in the experiment with POU1 (OCT1 POU domain) was 0.0339 % of ANNNNAAN 8-mers; in the experiment with POU2 (OCT2 POU domain), 0.0432 % of ANNNNAAN 8-mers; in experiment [1], 0.0269 % of ANNNNAAN 8-mers; in experiment [2] it was 0.0223 % of ANNNNAAN 8-mers.
Consider ACTAAAAG, for which the binding signal in the experiment with POU1 (OCT1 POU domain) was 0.0282 % of ANNNNAAN 8-mers; with POU2 (OCT2 POU domain), 0.0368 % of ANNNNAAN 8-mers; in experiment [1], 0.0332 % of ANNNNAAN 8-mers; in experiment [2], 0.0297 % of ANNNNAAN 8-mers.
